From PubChem BioAssay (Tox21) come the findings set out here.

Inconclusive results are not listed. Calls of active or inactive are those of the source. The call rests on the fitted dose curve; in most records, active means well fitted activation curve with a large enough effect in the signal ratio in the repeat runs (not every such curve was filed as active); inconclusive means weak or mixed curves; inactive means flat fitted curve, though single readings scatter; the % refers to the signal ratio.
On the % scale 0 is the no-effect control and ±100 the full control effect.

The nature of the experiment: qHTS assay to identify small molecule agonists of the TGF-beta/Smad signaling pathway (AID 1346859). Particulars: SBE-bla HEK293T, TGF-beta/Smad beta-lactamase reporter, 5 h; series mostly up to 76.8 µM; activation: at the top concentration. The source says:
U.S. Tox21 Program National Center for Advancing Translational Sciences [NCATS] NIH Chemical Genomics Center [NCGC] U.S. Environmental Protection Agency [EPA] National Institutes of Environmental Health Sciences [NIEHS] National Toxicology Program [NTP] U.S. Food and Drug Administration [FDA] Tox21 Assay Overview: Transforming growth factor beta (TGF-beta) superfamily consists of a large number of structurally related dimeric proteins that act as hormones or local mediators in regulating a wide range of biological functions. This superfamily includes TGF-betas themselves, the bone morphogenetic proteins (BMPs) and the activins. These ligands induce oligomerization of serine/threonine receptor kinases and phosphorylate the cytoplasmic signaling molecules of Smad protein family. CellSensor SBE-bla HEK 293T cell line (Life Technologies, Carlsbad, CA), responsive to TGF-beta was used to screen Tox21 10K compound library for identification of agonists/antagonists of the Smad signaling pathway. This cell line contains a beta-lactamase reporter gene under control of the Smad binding element (SBE) stably integrated into HEK 293T cells.
Tox21 Assay Protocol Summary: SBE-bla HEK 293T cells were dispensed at 4,000/well in 6 uL of assay medium into black wall/clear-bottom 1536-well plates using a Multidrop Combi (ThermoFisher Scientific, Waltham, MA) dispenser. After the assay plates were incubated at 37 C and 5% CO2 for an overnight, 23 nL of compounds dissolved in DMSO, positive controls or DMSO only was transferred to the assay plate by a Pintool station (Kalypsys, San Diego, CA). The assay plates were incubated at 37 C and 5% CO2 for 5 hr. One uL of LiveBLAzer B/G FRET substrate (Life Technologies) was added using a Flying Reagent Dispenser (Aurora Discovery, San Diego, CA) and the plates were incubated at room temperature for 2 hr. Fluorescence intensity (405 nm excitation, 460 nm and 530 nm emissions) was measured using an Envision plate reader (PerkinElmer, Shelton, CT).
For orientation: Quantitative high-throughput screening tests each substance at several concentrations.
Regarding `C=C(C)C(=O)OCc1ccccc1`, the “activation” value was 0.107% (inactive).

For the compound `OCCN(CCO)c1cccc(Cl)c1`, the “activation” value was 0.467% (inactive).

Take `O=C1c2ccccc2C(=O)c2cc(S(=O)(=O)O)ccc21`: the “activation” value is -2% (inactive). On to `C[C@@H]1O[C@@H](O[C@@H]2[C@@H](O)[C@H](OCCc3ccc(O)c(O)c3)O[C@H](CO[C@@H]3O[C@H](CO)[C@@H](O)[C@H](O)[C@H]3O)[C@H]2OC(=O)/C=C/c2ccc(O)c(O)c2)[C@H](O)[C@H](O)[C@H]1O`, for which the “activation” value was 2.51% (inactive). The value for `CC(=O)Nc1ccc(S(=O)(=O)Cl)cc1` was 1.76% (inactive); that for `COc1nccnc1NS(=O)(=O)c1ccc(N)cc1` was 2.75% [at 35.3 µM] (inactive); that for `COc1ccc2nc(SCc3ncc(C)c(OC)c3C)[nH]c2c1` was -5.4% [at 35.3 µM] (inactive). As for `C[C@@H](O)[C@H]1C(=O)N2C(C(=O)O)=C(SCCN=CN)C[C@H]12`, the “activation” value was -1.81% [at 35.3 µM] (inactive). The value for `COCCOCCOCCOCCOCCO` was 0.193% (inactive); that for `c1ccc2c(c1)ccc1c3ccccc3ccc21` was 6.87% [at 35.3 µM] (inactive). For the compound `CN(CCOc1ccc(NS(C)(=O)=O)cc1)CCc1ccc(NS(C)(=O)=O)cc1`, the “activation” value is 0.548% [at 35.3 µM] (inactive).

For `O=P(O)(O)OP(=O)(O)O`, the “activation” value was -1.36% (inactive).

As for `CCCCCOC(=O)CCC`, the “activation” value is 0.222% (inactive). The result for `CCC(C)NC(N)=O` (stereo not given) reads 0.31% (inactive). As to `CCCOC(=O)C(C)O` (stereo not given), the “activation” value is 3.33% (inactive). The value for `Cc1ccsc1/C=C/C1=NCCCN1C` was 0.101% [at 35.3 µM] (inactive); that for `CCc1ccc(C=O)cc1` was 4.76% (inactive); that for `CC(C(=O)O)c1ccc2c(c1)CC(=O)c1ccccc1S2` (stereo not given) was -4.25% [at 35.3 µM] (inactive). The value for `CCCCCCN` was 1.21% (inactive); that for `CCCCNC1CC(C)(C)NC(C)(C)C1` was 2.26% (inactive). The value for `O=S(=O)(O)CCN1CCN(CCO)CC1` was 2.69% (inactive); that for `CC(=O)c1sc(C)nc1C` was 0.376% (inactive); that for `CCOc1cc(NC(C)=O)ccc1C(=O)OC` was -2.72% [at 35.3 µM] (inactive). For the compound `O=C1c2ccccc2C(=O)N1CCl`, the “activation” value is 1.72% (inactive). The result for `CCCCCCCCCCCCCC` reads 1.44% (inactive); that for `CCCCCCCCCCl`, 2.67% (inactive).

`CC(N)C(=O)OC(C)(C)Cc1ccc(Cl)cc1` (stereo not given): the “activation” value is 0.432% [at 35.3 µM] (inactive). The value for `CCOC(=O)c1ncn2c1CN(C)C(=O)c1cc(F)ccc1-2` was -0.188% [at 35.3 µM] (inactive); that for `N[C@@H](CCC(=O)N[C@@H](CS)C(=O)NCC(=O)O)C(=O)O` was 1.79% [at 15.8 µM] (inactive); that for `C=C(C)C(=O)OCCNC(C)(C)C` was 1.35% (inactive). The result for `C[Si](C)(C)C` reads -1.73% (inactive); that for `CC(=C(CCOC(=O)C(C)C)SSC(CCOC(=O)C(C)C)=C(C)N(C=O)Cc1cnc(C)nc1N)N(C=O)Cc1cnc(C)nc1N`, 8.7% [at 35.3 µM] (inactive).

Take `CC(=O)c1ccc2c(c1)Cc1ccccc1-2`: the “activation” value was -7.84% (inactive). The result for `CC(=O)N[C@@H](CCC(=O)O)C(=O)O` reads 2.34% [at 35.3 µM] (inactive); that for `CC(C)c1ccc2cc(C(C)C)ccc2c1`, 0.389% (inactive). In the case of `CC(C)(C)NC(N)=O`, the “activation” value is 1.91% (inactive). Consider `O=C1c2ccccc2C(=O)C1c1ccccc1`, for which the “activation” value is 0.748% [at 35.3 µM] (inactive).

Consider `CC1=C(C(=O)O)N2C(=O)[C@@H](NC(=O)[C@H](N)c3ccc(O)cc3)[C@H]2SC1`, for which the “activation” value was 0.28% [at 35.3 µM] (inactive). The result for `CC(C)CCCC(C)(C)O` reads 3.49% (inactive); that for `C=C(C)C(=O)OCC(C)(C)COC(=O)C(=C)C`, -0.0457% (inactive).
